Some test systems named below: DU-145 prostate; K-562 leukemia; MALME-3M melanoma; MDA-MB-231 breast; SF-268 CNS; SF-295 CNS; SF-539 CNS; UACC-257 melanoma; M14 melanoma.
What all share (assay): NCI-60 one-dose screen, 48 h (100 = growth as untreated, 0 = no growth, -100 = all killed)
What all share (settings): 10 µM

The structures appear in SMILES notation. This is part of a sample that, as a whole, favours compounds with a hit. Of some 83,000 tested, about 20% had one in any assay.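 Compound tested at a single concentration for 48 hours in 96-well plates; a percent growth value below 10 was scored as active.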 Unmarked numbers belong to inactive results. Active and inactive are the calls of the source.

Regarding `N#Cc1ccc(-c2nn(-c3ccc(C(=O)O)cc3)cc2CNc2cccc(Br)c2)cc1`, the growth is 76.8% with DU-145 prostate; 46.3% in the assay on K-562 leukemia; 95.6% in the assay on MALME-3M melanoma; 89.4% in the assay with MDA-MB-231 breast; 51.7% in the assay with SF-268 CNS; 42.5% in the assay on SF-295 CNS. Also, the values for the growth in the assay on SF-539 CNS, in the assay on UACC-257 melanoma and in the assay on M14 melanoma were 38.6%, 65.7% and 37.2%, respectively.
Turning to `CCN1CCN(Cc2ccc(C(=O)Nc3cccc(-c4cn(-c5ccc6oc(=O)ccc6c5)nn4)c3)cc2C(F)(F)F)CC1`, the growth in the assay on DU-145 prostate was -100% (active); in the assay with K-562 leukemia, -61.7% (active); in the assay on MALME-3M melanoma it was -100% (active); in the assay with MDA-MB-231 breast, -100% (active); with SF-268 CNS, -32.5% (active); in the assay on SF-295 CNS it was -100% (active). For the same compound, the values for the growth in the assay on SF-539 CNS, in the assay on UACC-257 melanoma and in the assay on M14 melanoma were -100% (active), -49.9% (active) and -100% (active), respectively.
Take `O=C(CNc1nc(-c2ccccc2)cs1)Nc1cccc(Cl)c1`: the growth in the assay with DU-145 prostate is 53.5%; with K-562 leukemia it was 19.6%; with MALME-3M melanoma, 64.1%; with MDA-MB-231 breast it was 30.8%; in the assay on SF-268 CNS it was 30.6%; in the assay on SF-295 CNS it was 22.4%. In addition, the growth is 42.3% in the assay on SF-539 CNS, 62.9% in the assay with UACC-257 melanoma and 34% in the assay with M14 melanoma.
With `O=c1[nH]c2ccccc2cc1CSc1ccc(Nc2nccc(-c3ccc4c(c3)OCO4)n2)cc1`, the growth with DU-145 prostate is 77.5%; in the assay with K-562 leukemia, 87.6%; in the assay with MALME-3M melanoma, 55.2%; in the assay with MDA-MB-231 breast, 78.6%; with SF-268 CNS it was 71.6%; in the assay on SF-295 CNS it was 101%. Moreover, the values for the growth in the assay with SF-539 CNS, in the assay on UACC-257 melanoma and in the assay with M14 melanoma were 9.95% (active), 105% and 82.4%, respectively.
Take `N#C/C(=C\c1ccc(N(c2ccccc2)c2ccccc2)cc1)C(N)=O`: the growth was 84.8% in the assay on DU-145 prostate; 35.4% in the assay with K-562 leukemia; 110% in the assay on MALME-3M melanoma; 89.3% in the assay with MDA-MB-231 breast; 102% with SF-268 CNS; 23.5% in the assay with SF-295 CNS. Also, the growth is 97% in the assay with SF-539 CNS, -55.9% (active) in the assay on UACC-257 melanoma and 90.7% in the assay with M14 melanoma.
Consider `Cc1ccn2c(C(=O)c3ccccc3)cc(-c3cc(-c4ccc(N(C)C)cc4)c(C#N)c(N)n3)c2c1`, for which the growth with DU-145 prostate is 56.4%; with K-562 leukemia, 70.9%; in the assay on MALME-3M melanoma it was 63.6%; with MDA-MB-231 breast, 25.7%; in the assay on SF-268 CNS, 61.2%; with SF-295 CNS it was 69.3%. Also, the growth in the assay on SF-539 CNS is -62.1% (active); in the assay with UACC-257 melanoma, 85.7%; in the assay with M14 melanoma it was 81.3%.
Consider `O=c1[nH]c2ccccc2cc1CSc1ccc(Nc2nccc(-c3ccc(Cl)cc3)n2)cc1`, for which the growth is -52% (active) with DU-145 prostate; 36.2% with K-562 leukemia; -54.3% (active) in the assay with MALME-3M melanoma; -56.1% (active) with MDA-MB-231 breast; 2.16% (active) with SF-268 CNS; -90.8% (active) in the assay on SF-295 CNS. The growth with SF-539 CNS is -89% (active); in the assay on UACC-257 melanoma it was 54.1%; with M14 melanoma, 30.8%.
As to `O=C(NCCCCCCCCCC[P+](c1ccccc1)(c1ccccc1)c1ccccc1)c1ccc(-n2nc(-c3ccccc3O)nc2-c2ccccc2O)cc1`, the growth in the assay with DU-145 prostate was -45.8% (active); in the assay with K-562 leukemia it was 6.35% (active); in the assay on MALME-3M melanoma it was -94% (active); in the assay with MDA-MB-231 breast, -73.6% (active); in the assay with SF-268 CNS it was -28.8% (active); in the assay with SF-295 CNS it was -90.4% (active). In addition, the growth is -95.9% (active) with SF-539 CNS, -71.5% (active) in the assay with UACC-257 melanoma and -84.9% (active) with M14 melanoma.
For `COc1ccc(/C=C/C(=O)c2ccc(N3CCN(C)CC3)cc2)c(C(F)(F)F)c1`, the growth in the assay on DU-145 prostate is 41.3%; in the assay on K-562 leukemia, 2.66% (active); in the assay on MALME-3M melanoma it was 45.2%; in the assay with MDA-MB-231 breast, 37.4%; in the assay with SF-268 CNS, 70.8%; in the assay with SF-295 CNS, 18.4%. Also, the growth in the assay on SF-539 CNS is 14.6%; with UACC-257 melanoma it was 63.3%; in the assay on M14 melanoma, 38.3%.
With `Cc1ccc(/C(CSc2nnc(-c3c[nH]c4ccccc34)n2-c2ccccc2)=N/O)cc1`, the growth was -60.2% (active) in the assay with DU-145 prostate; 1.59% (active) in the assay on K-562 leukemia; 16.7% in the assay on MALME-3M melanoma; -82.1% (active) in the assay on MDA-MB-231 breast; -60.1% (active) with SF-268 CNS; -49.9% (active) in the assay with SF-295 CNS. Further, the growth in the assay with SF-539 CNS is 10.1%; with UACC-257 melanoma, 35.7%; with M14 melanoma it was -64.4% (active).
Consider `COc1ccc(/C=C/C(=O)c2ccc(S(=O)(=O)NCCNc3nc(Nc4ccc(F)cc4)nc(N(C)C)n3)cc2)cc1`, for which the growth with DU-145 prostate is 28.7%; with K-562 leukemia, 27.3%; with MALME-3M melanoma, 49.3%; with MDA-MB-231 breast, 29%; in the assay with SF-268 CNS, 25.8%; in the assay on SF-295 CNS it was 23.3%. Moreover, the growth in the assay with SF-539 CNS is 41.7%; in the assay on UACC-257 melanoma, 47.9%; in the assay with M14 melanoma it was 7.31% (active).
In the case of `CN1CCc2c(sc3ncnc(N/N=C/c4ccc5ccccc5c4)c23)C1`, the growth in the assay with DU-145 prostate was 68.8%; with K-562 leukemia it was 13.9%; with MALME-3M melanoma, 91.2%; with MDA-MB-231 breast, 48%; in the assay on SF-268 CNS, 68.9%; with SF-295 CNS, 53.9%. Further, the values for the growth with SF-539 CNS, in the assay with UACC-257 melanoma and with M14 melanoma were 29.1%, 107% and 82%, respectively.
Take `CN(C)c1ccc(/C=C/c2nc3ccccc3c(=O)n2CC(=O)Nc2ccccc2)cc1`: the growth with DU-145 prostate was 42.1%; in the assay on K-562 leukemia, 55.6%; in the assay on MALME-3M melanoma, 15.7%; in the assay with MDA-MB-231 breast, 33.4%; with SF-268 CNS, 57.3%; in the assay with SF-295 CNS, 35.5%. Moreover, the results for the growth in the assay on SF-539 CNS, in the assay with UACC-257 melanoma and in the assay on M14 melanoma were -26.8% (active), 60.4% and 81.4%, respectively.

These data come from PubChem BioAssay (NCI).
